Results reported in PubChem BioAssay AID743395 (Broad Institute, 2014).
About 480 (40%) of roughly 1,200 compounds were called active. How the calls were made is not given here. The set was probably picked from earlier hits. A selection follows. Measured potencies and affinities stand elsewhere.

Assay: viability loss in human hepatoma cells – cell-based, CellTiter-Glo luminescence, cherry-pick, set 2, cytotoxicity control, dose response (AID 743395)
Conditions: HepG2 viability, CellTiter-Glo ATP luminescence, 72 h; series mostly up to 26 µM

| SMILES | outcome |
| --- | --- |
| COc1ccc(CCC(=O)N2CCN(S(=O)(=O)c3ccc(OC(F)(F)F)cc3)CC2)cc1 | inactive |
| CCS(=O)(=O)N1CC(=O)N2[C@H](CO)[C@@H](c3ccc(C#CCC(C)C)cc3)[C@@H]2C1 | inactive |
| CCS(=O)(=O)N1CC(=O)N2[C@H](C1)[C@@H](c1ccc(C#CCC(C)C)cc1)[C@@H]2CO | inactive |
| CS(=O)(=O)N1CC(=O)N2[C@H](C1)[C@H](c1ccc(C#Cc3ccc(F)cc3)cc1)[C@@H]2CO | inactive |
| COc1cc(SC)ccc1C(=O)N1CCN(c2ccccc2OC)CC1 | inactive |
| COc1ccccc1N1CCN(/N=C/C=C\c2ccccc2[N+](=O)[O-])CC1 | inactive |
| Cc1ccc(C(=O)NCC(=O)OCC(=O)NC(C)c2ccccc2)s1 (stereo unspecified) | inactive |
| C[C@@H]1CN([C@@H](C)CO)C(=O)c2cccc(NC(=O)Nc3ccc4c(c3)OCO4)c2O[C@H]1CN(C)S(=O)(=O)c1ccccc1 | inactive |
| C[C@@H]1CN([C@@H](C)CO)C(=O)Cc2cc(NC(=O)Nc3ccc(C(F)(F)F)cc3)ccc2O[C@H]1CN(C)C(=O)Nc1ccccc1 | inactive |
| C[C@H](CO)N1C[C@H](C)[C@H](CN(C)Cc2ccc(Cl)c(Cl)c2)Oc2ccc(NC(=O)C3CCCCC3)cc2CC1=O | inactive |
| C[C@@H]1CN([C@H](C)CO)C(=O)c2cc(NC(=O)Cc3cn(C)c4ccccc34)ccc2O[C@@H]1CN(C)Cc1ccc(Cl)c(Cl)c1 | inactive |
| C[C@@H]1CN([C@@H](C)CO)C(=O)Cc2cc(N(C)C)ccc2O[C@@H]1CN(C)Cc1ccccc1 | inactive |
| C[C@H]1CCCCO[C@H](CN(C)C(=O)Cc2ccccc2)[C@@H](C)CN([C@@H](C)CO)C(=O)c2cc(N(C)C)ccc2O1 | inactive |
| C[C@@H]1CN([C@@H](C)CO)C(=O)c2cc(NC(=O)Nc3cccc4ccccc34)ccc2O[C@@H](C)CCCCO[C@@H]1CN(C)Cc1ccc2c(c1)OCO2 | inactive |
| CCNC(=O)C1CCCN(C(=O)c2cc(F)ccc2C)CC1 (stereo unspecified) | inactive |
| CCNC(=O)C1(C)CCN(C(=O)c2cc(F)ccc2C)C1 (stereo unspecified) | inactive |
| Cc1cccc(CC(=O)Nc2cccnc2)c1 | inactive |
| CN1c2ccc(-c3ccc(C#N)cc3)cc2[C@H]2[C@H](CCN2S(=O)(=O)c2cccc(F)c2)[C@H]1CO | inactive |
| CN1c2ccc(-c3ccc(C#N)cc3)cc2[C@H]2[C@H](CCN2S(=O)(=O)c2cccc(F)c2)[C@@H]1CO | inactive |

| SMILES | outcome |
| --- | --- |
| O=C(O)C1=C[C@@H](O)[C@@H](O)[C@H](O)C1 | inactive |
| COc1ccc(C(=O)c2cc(OC)c(OC)c(OC)c2)cc1OC | inactive |
| CCOCCOC(=O)COC(=O)c1ccccc1NC(=O)c1ccccc1 | inactive |
| COc1ccc(C(=O)Nc2ccccc2C(=O)Nc2ccccc2)cc1 | inactive |
| Cc1nc(NCc2cccnc2)c2c3c(sc2n1)CCCC3 | inactive |
| COc1ccc(-c2cc(=O)c3c(O)cc(O)cc3o2)cc1 | inactive |
| O=C1NC(=Nc2cccnc2)S/C1=C/c1ccc(F)cc1 | inactive |
| Cn1cccc1/C=C1\SC(=Nc2ccc(O)cc2)NC1=O | inactive |
| C=CC[C@@H](CC(=O)N(CCO)Cc1ccccc1)C(=O)N[C@H](COC(=O)[C@H](CC=C)CC(=O)OC(C)(C)C)Cc1c[nH]c2ccccc12 | inactive |
| CC(C)CC#Cc1ccc([C@H]2[C@H](CO)N3C(=O)CN(C(=O)Nc4cc(F)ccc4F)C[C@@H]23)cc1 | inactive |
| O=C(Nc1cc(F)ccc1F)N1CC(=O)N2[C@@H](CO)[C@H](c3ccc(C#CC4CCCCC4)cc3)[C@@H]2C1 | inactive |
| CCCC#Cc1ccc([C@H]2[C@H](CO)N3C(=O)CN(C(=O)Nc4cc(F)ccc4F)C[C@@H]23)cc1 | inactive |
| CCCNC(=O)N1[C@H](C#N)[C@H](c2ccc(C#Cc3ccc(F)cc3)cc2)[C@@H]1CO | inactive |
| Cc1ccc(-c2cccc(CN3CCN(C(C)C)C(CCO)C3)c2)o1 (stereo unspecified) | inactive |
| COc1cc(-c2noc(C)c2C#Cc2ccsc2)cc(OC)c1OC | inactive |
| COc1cc(-c2noc(C)c2C#Cc2ccccn2)cc(OC)c1OC | inactive |
| CCN1CCCC(OC(=O)c2cc(-c3ccccc3Cl)nc3ccccc23)C1 (stereo unspecified) | inactive |
| CCOc1ccc(-c2cc(C(=O)N/N=C/c3ccc(O)cc3)c3ccccc3n2)cc1 | inactive |
| O=C(CCC(=O)N1CCOc2ccc(Cl)cc21)N1CCN(c2ccccn2)CC1 | inactive |

| SMILES | outcome |
| --- | --- |
| COC(=O)Cc1c(O)ccn(Cc2ccc(Cl)c(Cl)c2)c1=O | inactive |
| CN1C(=O)c2cc(NC(=O)c3ccc(Cl)cc3)ccc2OC[C@@H]2O[C@H](CC(=O)NCc3cccc(F)c3)CC[C@H]21 | inactive |
| CCN(CC(=O)Nc1ccc(NC(C)=O)cc1)C(=O)c1ccc(N2CCC(C)CC2)c([N+](=O)[O-])c1 | inactive |
| Cc1c(CCC(=O)O)c(=O)oc2c(C)c(OCc3ccccc3Cl)ccc12 | inactive |
| COc1ccc(C(C)=O)cc1CS(=O)(=O)CC(=O)NCCc1c[nH]c2ccccc12 | inactive |
| O=C(CN(Cc1ccco1)Cc1ccco1)Nc1cc(S(=O)(=O)N2CCCCC2)ccc1Cl | inactive |
| Cc1c(OCC(=O)NCCN2CCOCC2)ccc2c3c(c(=O)oc12)CCC3 | inactive |
| Oc1cc2c(cc1O)C(c1ccccc1)CNCC2 (stereo unspecified) | inactive |
| COc1ccc(OC)c(C2CC(c3ccccc3)=NN2C(=S)Nc2ccccc2)c1 (stereo unspecified) | inactive |
| CCOc1ccc(N(CC)C(=O)COc2cc(=O)n(C)c3ccccc23)cc1 | inactive |
| CCOC(=O)c1c(C)[nH]c(C)c1C(=O)COC(=O)c1ccc([N+](=O)[O-])s1 | inactive |
| C/C=C/c1ccc([C@H]2[C@@H](CO)N(C(=O)COC)[C@@H]2CNC(=O)CC)cc1 | inactive |
| Cc1cc(/C=N/NC(N)=S)c(O)c(/C=N/NC(N)=S)c1 | inactive |
| Cc1cc2c(cc1C)C(c1ccccc1OC(C)C)CC(=O)N2 (stereo unspecified) | inactive |
| O=C(Nc1ccccc1)c1nc[nH]c1C(=O)Nc1ccccc1F | inactive |
| CN(CC(=O)Nc1cccc(S(=O)(=O)N2CCCC2)c1)CC(=O)Nc1ccc(F)c(F)c1F | inactive |
| COc1cccc(-c2cccc(-c3nc(C(=O)NCC(F)(F)F)cc4c3[C@H](CCO)N([S@@](=O)C(C)(C)C)C4)c2)c1 | inactive |
| N#Cc1nc(NCC(F)F)nc(Nc2cc(F)cc(F)c2)n1 | inactive |
